26 molecules from PubChem BioAssay AID624330 (Southern Research Specialized Biocontainment Screening …, 2012) can be followed below.

Screen size: about 340,000 compounds; about 2,100 (0.62%) were called active.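 How the source made its calls: active means first-screen hits whose inhibition reached a set limit at any dose in the follow-up dose series; inconclusive means inhibition above the set first-screen limit but never retested; inactive means the rest.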 Not all results are given here. Entries with a potency or affinity are not part of this list.

For this assay, the target named is Rac GTPase-activating protein 1 (Homo sapiens) (UniProt Q9H0H5). Description: MgcRacGAP GTPase-activating activity inhibitors, confirmation, biochemical, ADP Hunter fluorescence, primary and confirmatory (AID 624330).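 Further: fluorescence reports GDP produced by GAP-driven GTP hydrolysis.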 The conditions noted are these: MgcRacGAP-stimulated Rac1 GTP hydrolysis, at 30 µM, hits give high values, GST-tagged Rac1 F28L mutant substrate.
Rac GTPase-activating protein 1 (Homo sapiens), sequence (Q9H0H5 whole entry, looked up): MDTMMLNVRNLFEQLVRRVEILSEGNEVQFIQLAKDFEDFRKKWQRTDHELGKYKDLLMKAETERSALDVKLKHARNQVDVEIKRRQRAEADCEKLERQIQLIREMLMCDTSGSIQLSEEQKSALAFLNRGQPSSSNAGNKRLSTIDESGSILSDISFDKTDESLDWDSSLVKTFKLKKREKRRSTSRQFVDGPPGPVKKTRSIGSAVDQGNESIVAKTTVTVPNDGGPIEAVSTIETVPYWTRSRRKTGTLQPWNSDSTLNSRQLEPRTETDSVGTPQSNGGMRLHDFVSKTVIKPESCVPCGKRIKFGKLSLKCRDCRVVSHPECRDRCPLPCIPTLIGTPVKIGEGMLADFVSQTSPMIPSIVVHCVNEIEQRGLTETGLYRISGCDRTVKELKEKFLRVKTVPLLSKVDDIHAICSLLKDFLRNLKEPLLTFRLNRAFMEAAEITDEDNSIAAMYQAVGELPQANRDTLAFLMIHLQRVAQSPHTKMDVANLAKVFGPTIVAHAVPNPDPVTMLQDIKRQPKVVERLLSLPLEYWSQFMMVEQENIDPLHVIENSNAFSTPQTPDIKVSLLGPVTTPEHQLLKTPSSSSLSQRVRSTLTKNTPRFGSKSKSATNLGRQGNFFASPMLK
In the case of `Cc1c(Br)cnn1C(C)C(=O)N1CCN(c2ccc(F)cc2)CC1` (stereo unspecified), the inhibition is 3.49% (inactive).

As for `COc1cc(/C=C/C(=O)OCC(=O)Nc2ccc([N+](=O)[O-])cc2)ccc1O`, the inhibition is 4.8% (inactive).

On to `COc1cccc(/C=C/C(=O)NCc2cn3cc(Cl)ccc3n2)c1`, for which the inhibition is 2.4% (inactive).

In the case of `COc1cc(/C=C/C(=O)OCC(=O)Nc2ccccc2Sc2ccc(Cl)cc2)ccc1O`, the inhibition was 16.7% (inactive).

Regarding `COc1cc(/C=C/C(=O)OCC(=O)Nc2ccc(Cl)cn2)ccc1O`, the inhibition was 21.2% (inactive).

For the molecule `O=C(COC(=O)/C=C/c1cccc(F)c1)Nc1ccccc1`, the inhibition was -19.5% (inactive).

Turning to `O=C(/C=C/c1cccc(Cl)c1)OCc1cn2cc(Cl)ccc2n1`, the inhibition is 11.7% (inactive).

On to `COc1cc(NC(=O)COC(=O)/C=C/c2ccc(OC)c(OC)c2)cc(OC)c1`, for which the inhibition is -0.81% (inactive).

As to `COc1cc(/C=C/C(=O)OCC(=O)Nc2cc(C)c(C)cc2[N+](=O)[O-])ccc1O`, the inhibition is 9.32% (inactive).

Turning to `CCOc1cc(CNCC2CCCO2)cc(Br)c1OCC(N)=O` (stereo unspecified), the inhibition is 3.03% (inactive).

As to `CCn1ncc(CN2CCN(C(=O)Nc3ccccc3C(=O)OC)CC2)c1C`, the inhibition was 6.62% (inactive).

As to `O=C(Cn1ncn2c(cc3ccccc32)c1=O)NCCCc1ccccc1`, the inhibition is 1.38% (inactive).

With `CC(C)(C)NC(=O)CN1C(=O)/C(=C/c2ccccc2)SC1=S`, the inhibition was 9.16% (inactive).

Regarding `CCC(Cc1ccccc1)NC(=O)CCc1ccccc1` (stereo unspecified), the inhibition is 7.57% (inactive).

In the case of `O=C(OCN1C(=O)C(=O)c2ccccc21)c1ccc(Cl)cc1`, the inhibition is 7.35% (inactive).

Consider `CCCCn1c(N)c(N(Cc2ccccc2OC)C(=O)COc2ccc(F)cc2Cl)c(=O)[nH]c1=O`, for which the inhibition is 4.08% (inactive).

Consider `CCOC(=O)C1=C(COC(=O)/C=C/c2ccc(OC)c(OC)c2)NC(=O)NC1C` (stereo unspecified), for which the inhibition is -0.71% (inactive).

As to `CCOC(=O)C1=C(COC(=O)/C=C/c2ccc(OCC)c(OC)c2)NC(=O)NC1C` (stereo unspecified), the inhibition is 9.47% (inactive).

With `COc1ccc(-c2cc(C3CCN(Cc4cccc(C(F)(F)F)c4)CC3)[nH]n2)cc1`, the inhibition was 9.81% (inactive).

For `CC(C)c1ccc2nc(NC(=O)C3CC3)sc2c1`, the inhibition is 9.94% (inactive).

For `COc1ccccc1NC(=O)c1ccccc1S(=O)(=O)c1ccc([N+](=O)[O-])cc1`, the inhibition is 11.4% (inactive).

With `c1ccc(Nc2cccc(Nc3ccccc3)n2)cc1`, the inhibition was 16.6% (inactive).

In the case of `c1ccc(Nc2ccccn2)cc1`, the inhibition is 1.32% (inactive).

As for `Cc1ccc(NC(=O)CSc2ccc3c(c2)OCCO3)c(O)c1`, the inhibition is 8.94% (inactive).

Take `CC(=O)c1ccc(N2CCN(C(=O)COc3ccc4c(c3)CCC4)CC2)cc1`: the inhibition was 5.57% (inactive).

With `O=C(O)c1ccc2c(c1)S(=O)(=O)c1cc(N3CCN(c4cnccn4)CC3)ccc1C2=O`, the inhibition was 13.8% (inactive).

In general, inhibition refers to the drop in the measured response relative to a control, in per cent.
